67 compounds from PubChem BioAssay AID1276 (Columbia University Molecular Screening Center, 2008) can be followed below.

Among all 190,000 compounds or so, about 2,000 (1.1%) were called active. The list comes from a sample in which actives are over-represented; it also holds similar structures and randomly drawn compounds. Unmarked numbers belong to inactive results.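 Rule for the calls: active = activation above a set limit, based on mean plus 3 SD of controls (cut at about 140% in these data); inconclusive = one replicate above the limit, the other below; inactive = the rest.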

This assay can be described thus: APP 5'UTR reporter signal increase – luciferase, SH-SY5Y cells, primary screen (AID 1276). To be noted: SH-SY5Y APP 5'UTR luciferase reporter, luminescence; at 2 µM; stronger effect = higher value; zero percent = DMSO vehicle wells. For orientation: A reporter such as luciferase makes a cellular process visible.
On to `O=C(Nc1ccc(N2CCOCC2)cc1)c1ccc(-c2ccccc2[N+](=O)[O-])o1`, for which the activation is 17.6%.
Then `Cn1nnnc1SCC(=O)NNC(=O)c1ccc(Br)cc1`, with -3.54%; and `C/C(=N\Nc1nc2ccccc2[nH]1)c1cccs1`, with 150% (active).
With `CCCCSc1nc2ccccc2[nH]1`, the activation was 27.4%.
For `c1ccc(Nc2nc(N3CCOCC3)c3ccccc3n2)cc1`, the activation was 7.27%.
Then `CN(C)S(=O)(=O)c1ccc2oc(SCC(=O)Nc3ccccc3F)nc2c1`, with 135% (active); and `Cc1cccc(OCCC(=O)Nc2cc(S(=O)(=O)N3CCCCC3)ccc2N2CCOCC2)c1`, with 11.1%.
With `O=C(OCc1ccc([N+](=O)[O-])cc1)c1ccccn1`, the activation is -1.07%.
For `Cc1nn(-c2ccc([N+](=O)[O-])cc2)c(N)c1-c1ccccc1` the value was 152% (active); for `CC1=NNC(=O)C1CCC(=O)N/N=C\c1cccc(Cl)c1` (configuration not stated), 0.72%; for `CC(NC(=S)Nc1ccc(OC(F)F)cc1)c1ccc(F)cc1` (configuration not stated), -4.54%.
`CC1CN(C(=S)SCC(=O)c2ccccc2)CC(C)O1` (configuration not stated): the activation is -2.53%.
Consider `CC(C)c1nc(-c2ccccn2)no1`, for which the activation is 7.91%.
Take `O=C(Nc1ccc(NC(=O)c2cccs2)cn1)c1ccco1`: the activation is 148% (active).
`CC1COc2ccccc2N1S(=O)(=O)c1ccccc1` (configuration not stated): the activation is -2.45%.
Consider `Cc1nonc1NC(=O)CSc1nc2ccccc2cc1C#N`, for which the activation was 15.1%.
For the compound `C=CCSc1nc2ccccc2[nH]1`, the activation is 15.8%.
Consider `CCn1c(SCC(=O)Nc2ccc(C)cc2)nc2nc3c(cc2c1=O)CCCC3`, for which the activation is 17.6%.
`Cc1ccc(-c2nc3ccccc3[nH]2)cc1N`: the activation is 201% (active).
Turning to `O=[N+]([O-])c1ccc2[nH]c3c(c2c1)CCCC3O` (configuration not stated), the activation is -8.34%.
On to `O=C(/C=C/c1ccccc1)c1ccoc1`, for which the activation was 0.93%.
Regarding `O=c1c2c(nc3nc[nH]n13)CCC2`, the activation is 3.94%.
With `O=C(Nc1nc2ccc(S(=O)(=O)N3CCCC3)cc2s1)C1CCCO1` (configuration not stated), the activation is 2.99%.
In the case of `NC(=O)COC(=O)/C=C/c1ccc2ccccc2n1`, the activation was 2.32%.
Take `COc1ccc(CCNc2nc(-c3cccc(NC(C)=O)c3)cs2)cc1OC`: the activation was 13%.
For `O=C(Nc1ccn(Cc2ccc(F)cc2)n1)c1ccncc1`, the activation was -11.3%.
In the case of `CCn1ccnc1CN(C)Cc1nc(-c2ccc3c(c2)OCO3)no1`, the activation is 14.5%.
In the case of `C/C(=N/NC(=O)CCc1ccccc1)c1ccco1`, the activation was 10.2%.
With `COC(=O)c1cc2n(n1)CCCNC2=O`, the activation is -7.46%.
Turning to `O=C(NCCc1ccccc1)c1ccc(OCCOc2ccccc2)cc1`, the activation was 4.18%.
Regarding `Cc1cc(NC(=O)CSc2nc3c(cc2C#N)CCCCC3)no1`, the activation is 191% (active).
Consider `CC(CC(=O)O)CC(=O)NNC(=O)c1cccc(Br)c1` (configuration not stated), for which the activation was 7.74%.
Consider `O=C(Nc1nc(-c2cccnc2)cs1)c1ccccc1F`, for which the activation was 61.5%.
For the compound `Cc1cc(C)n(Cc2cnc(N3CCOCC3)s2)n1`, the activation was 22.6%.
As to `CN1CCN(/N=C2/C(=O)Nc3ccc([N+](=O)[O-])cc32)CC1`, the activation is 13.5%.
Take `CCOc1ccc(Nc2nc(Cl)nc(N3CCN(c4ccc(OC)cc4)CC3)n2)cc1`: the activation is -9.55%.
As for `O=C(O)/C=C/c1cn(-c2ccccc2)nc1-c1cccs1`, the activation was -9.09%.
Take `CCOC(=O)c1cc2c(=O)[nH]c(C(Cl)(Cl)Cl)nc2o1`: the activation was 5.69%.
For `O=C(Nc1cccc(O)c1)c1ccc(C(=O)c2ccccc2)o1`, the activation is 155% (active).
Then `CC1CCCC(C)N1/N=C/c1ccccc1OC(F)F` (configuration not stated), with 5.03%; and `O=C(COc1ccc(S(=O)(=O)N2CCCCC2)cc1)NCc1ccccn1`, with 2.08%.
Then `O=C(Nc1ccc2sc3ccccc3c(=O)c2c1)c1ccccc1Cl`, with 221% (active).
With `CCOc1ccc(-c2nnc(-c3ccco3)o2)cc1`, the activation was 147% (active).
Turning to `COc1ccc(-c2nn3c(-c4ccccc4)nnc3s2)cc1OC`, the activation is 12.1%.
As for `O=C(Nc1ccn(Cc2ccccc2)n1)c1cccc(F)c1`, the activation was 197% (active).
Take `COc1cccc(-c2nc(S(=O)(=O)c3ccccc3)c(N3CCOCC3)o2)c1`: the activation is 10.7%.
Turning to `CC(C)c1nc2sc3c(c2c(=O)n1N)CC(C)(C)OC3`, the activation was 17.6%.
As for `COc1ccc(C(=O)Nc2nncs2)c(OC)c1`, the activation was 31.6%.
As to `CCOC(=O)c1ccc(NC2Nc3cc(C)nn3S2)cc1` (configuration not stated), the activation was 4.66%.
Regarding `Cc1nn(Cc2ccc(F)cc2)c(C)c1NC(=O)c1cccnc1Cl`, the activation is 10.3%.
For `Cc1ccc2nsnc2c1S(=O)(=O)N1CCCC1C(=O)O` (configuration not stated) the value was -2.44%; for `COc1ccc2nc(Nc3nc(-c4ccncc4)cs3)sc2c1`, 65.1%; for `CN(C)CCN=c1cc(-c2ccccc2)oc2ccc(Cl)cc12`, 158% (active).
Then `CC(=O)c1ccc(S(=O)(=O)Nc2ccc(C(=O)NCC(c3ccccc3)N(C)C)cc2)cc1` (configuration not stated), with -1.54%; and `COC(=O)c1nc2ccccc2s1`, with -8.64%.
Turning to `Cc1noc(C)c1/C=N/Nc1ccc2ccccc2n1`, the activation was 169% (active).
Turning to `CCOc1ccc(CN2CCN(Cc3ccon3)CC2CCO)cc1` (configuration not stated), the activation is 7.1%.
As for `COc1c(C=O)c(CCN(C)C(=O)c2ccc(F)cc2)cc2c1OCO2`, the activation is 0.6%.
For `COc1ccc(-c2nc3cc([N+](=O)[O-])ccc3o2)cc1OC`, the activation was 20.2%.
As for `CN1CCN(c2ccc(NC(=O)c3ccc4c(c3)OCCO4)cc2Cl)CC1`, the activation was 144% (active).
In the case of `Cc1coc(C)c1C(=O)CC1(O)C(=O)N(C)c2ccc(Cl)cc21` (configuration not stated), the activation is 12.3%.
On to `COc1ccc2oc(-c3cccc(NC(=O)CSc4ccc(Cl)cc4)c3)nc2c1`, for which the activation was 48.5%.
Turning to `Brc1ccc(-c2csc(N/N=C/c3ccc4c(c3)OCO4)n2)cc1`, the activation was -0.09%.
`CN1CCN(c2nc(Nc3ccc(O)cc3)nc3ccccc23)CC1`: the activation was 18.9%.
In the case of `COc1cccc(/C=C/C(=O)Nc2ccc3c(c2)OCCO3)c1`, the activation was 168% (active).
Take `COc1ccc(C(=S)Nc2ccccc2)cc1`: the activation is 68.3%.
Regarding `COc1cc(C(=O)Nc2cc(C(F)(F)F)ccc2-n2cncn2)cc(OC)c1OC`, the activation is 0.9%.
